# Records with an inconclusive call do not appear. Active and inactive are the calls of the source. Rule for the calls: active = hit-call score of the fitted dose curve at least 0.9, where 1 is the maximum; inconclusive = response in the unintended direction; inactive = score below 0.9.
# How the values were obtained:
# [1] = molecular target: human Neuropeptide Receptor Y1 (NPY1), NPY1R (gene 4886) (UniProt P25929); test: NVS_GPCR_hNPY1: NovaScreen (NVS) G Protein-Coupled Receptor Assay for human Neuropeptide Receptor Y1 (NPY1) (AID 2283276)
# Chain of human Neuropeptide Receptor Y1 (NPY1), NPY1R (gene 4886) (P25929 whole entry, looked up): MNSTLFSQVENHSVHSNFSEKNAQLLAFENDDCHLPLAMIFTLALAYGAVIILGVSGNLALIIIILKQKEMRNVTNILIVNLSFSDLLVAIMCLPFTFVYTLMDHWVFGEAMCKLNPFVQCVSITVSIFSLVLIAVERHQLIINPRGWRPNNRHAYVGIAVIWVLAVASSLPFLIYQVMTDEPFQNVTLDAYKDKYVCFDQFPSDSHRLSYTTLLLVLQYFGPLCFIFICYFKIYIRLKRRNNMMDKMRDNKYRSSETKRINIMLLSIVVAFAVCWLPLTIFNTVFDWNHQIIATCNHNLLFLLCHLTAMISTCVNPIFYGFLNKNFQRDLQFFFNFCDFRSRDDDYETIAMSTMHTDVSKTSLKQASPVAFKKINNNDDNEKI
# Method in brief: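 Cell-free radioligand binding using receptor extracted from SK-N-MC cells, 1 h incubation, filter-based scintillation counting. Primary screen single concentration 25 uM in duplicate; actives followed in concentration series. Loss of bound signal scored versus DMSO.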
# [2] = test system: 5-hydroxytryptamine receptor 2C (pig); test: NVS_GPCR_p5HT2C: NovaScreen (NVS) G Protein-Coupled Receptor Assay for pig Serotonin, 5-Hydroxytryptamine Receptor 2C (5HT2C) (AID 2283288)
# Method in brief: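 Pig choroid plexus membranes; radioligand competitive binding, filter-based scintillation counting, read 1 h after dosing. Primary screen in duplicate at 25 uM; actives then run as concentration series; loss of signal versus DMSO baseline.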
# [3] = test system: rabbit Platelet Activating Factor Receptor (PAF), gene 100354046; test: NVS_GPCR_rabPAF: NovaScreen (NVS) G Protein-Coupled Receptor Assay for rabbit Platelet Activating Factor Receptor (PAF) (AID 2283287)
# Method in brief: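 Rabbit platelet membrane preparation; radioligand displacement read by filter-based scintillation counting 1 h after dosing, loss of signal versus DMSO. Primary screen in duplicate at 25 uM, actives followed up in concentration series.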
# [4] = molecular target: human Neurokinin, NK2 Receptor, TACR2 (gene 6865) (UniProt P21452); test: NVS_GPCR_hNK2: NovaScreen (NVS) G Protein-Coupled Receptor Assay for human Neurokinin, NK2 Receptor (AID 2283278);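 note: actives reduce bound radioligand signal relative to DMSO baseline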
# Chain of human Neurokinin, NK2 Receptor, TACR2 (gene 6865) (P21452 whole entry, looked up): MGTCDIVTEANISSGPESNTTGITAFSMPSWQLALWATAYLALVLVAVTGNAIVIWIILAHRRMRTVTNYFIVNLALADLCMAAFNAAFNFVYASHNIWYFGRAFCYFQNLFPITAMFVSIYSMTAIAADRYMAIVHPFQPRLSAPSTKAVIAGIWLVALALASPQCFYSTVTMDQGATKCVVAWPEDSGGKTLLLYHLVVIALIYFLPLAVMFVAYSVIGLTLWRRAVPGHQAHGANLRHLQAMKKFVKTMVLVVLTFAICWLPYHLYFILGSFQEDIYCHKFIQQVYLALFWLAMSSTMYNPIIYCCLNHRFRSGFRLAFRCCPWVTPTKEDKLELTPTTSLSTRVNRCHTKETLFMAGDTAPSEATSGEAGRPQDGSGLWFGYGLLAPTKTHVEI
# Method in brief: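 Filter-based scintillation counting measured radioligand bound to receptor extracted from CHO cells, 4 hours after compound addition. Chemicals screened first at 25 uM in duplicate, with actives retested in concentration series relative to DMSO.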
# [5] = molecular target: human Thromboxane A2 Receptor (TXA2), TBXA2R (gene 6915) (UniProt P21731); test: NVS_GPCR_hTXA2: NovaScreen (NVS) G Protein-Coupled Receptor Assay for human Thromboxane A2 Receptor (TXA2) (AID 2283282);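 note: actives reduce bound radioligand signal relative to DMSO baseline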
# Chain of human Thromboxane A2 Receptor (TXA2), TBXA2R (gene 6915) (P21731 whole entry, looked up): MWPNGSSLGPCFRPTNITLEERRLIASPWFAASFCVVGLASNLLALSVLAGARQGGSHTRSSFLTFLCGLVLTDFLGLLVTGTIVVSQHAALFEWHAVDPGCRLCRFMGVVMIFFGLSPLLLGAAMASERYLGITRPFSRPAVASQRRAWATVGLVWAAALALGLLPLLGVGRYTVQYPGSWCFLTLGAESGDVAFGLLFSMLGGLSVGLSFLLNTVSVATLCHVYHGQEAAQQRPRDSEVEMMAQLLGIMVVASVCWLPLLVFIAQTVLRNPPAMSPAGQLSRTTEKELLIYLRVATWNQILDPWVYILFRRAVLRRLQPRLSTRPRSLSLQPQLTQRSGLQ
# Method in brief: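 Filter scintillation counting of bound radioligand, human platelet protein, 1 h exposure. Single-concentration duplicates (25 uM) first, concentration-response follow-up for actives. Binding loss scored against DMSO baseline.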
# [6] = molecular target: mouse Cholecystokinin, CCK1 Receptor (CCKA), Cckar (gene 12425) (UniProt O08786); test: NVS_GPCR_mCCKAPeripheral: NovaScreen (NVS) G Protein-Coupled Receptor Assay for mouse Cholecystokinin, CCK1 Receptor (CCKA) (AID 2283285)
# Chain of mouse Cholecystokinin, CCK1 Receptor (CCKA), Cckar (gene 12425) (O08786 whole entry, looked up): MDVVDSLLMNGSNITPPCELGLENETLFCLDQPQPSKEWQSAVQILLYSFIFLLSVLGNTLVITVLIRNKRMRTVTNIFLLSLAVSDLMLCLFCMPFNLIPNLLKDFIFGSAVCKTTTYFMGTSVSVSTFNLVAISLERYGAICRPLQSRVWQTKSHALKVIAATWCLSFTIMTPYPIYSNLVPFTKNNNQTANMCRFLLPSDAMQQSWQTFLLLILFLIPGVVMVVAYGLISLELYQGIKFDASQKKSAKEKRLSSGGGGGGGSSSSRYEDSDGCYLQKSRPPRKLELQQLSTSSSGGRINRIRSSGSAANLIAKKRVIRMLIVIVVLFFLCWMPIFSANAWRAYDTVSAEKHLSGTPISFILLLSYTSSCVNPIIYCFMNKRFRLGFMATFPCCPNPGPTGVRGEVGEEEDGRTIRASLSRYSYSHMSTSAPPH
# Method in brief: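 Radioligand competitive displacement on mouse pancreatic membranes, 2 h incubation; filter-based scintillation counting, loss of signal versus DMSO. Single-concentration screen at 25 uM in duplicate, actives retested in concentration-response up to 50 uM.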
# [7] = molecular target: Muscarinic acetylcholine receptor M2 (Homo sapiens) (UniProt P08172); test: NVS_GPCR_hM2: NovaScreen (NVS) G Protein-Coupled Receptor Assay for human Muscarinic, M2 Receptor (AID 2283273)
# Method in brief: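 CHO membrane prep, radioligand + test compound, 1 h; filtration, scintillation count. Screen 25 uM duplicate → conc. series for actives. Readout: decrease in binding vs DMSO control.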
# [8] = molecular target: human Muscarinic, M4 Receptor, CHRM4 (gene 1132) (UniProt P08173); test: NVS_GPCR_hM4: NovaScreen (NVS) G Protein-Coupled Receptor Assay for human Muscarinic, M4 Receptor (AID 2283274)
# Chain of human Muscarinic, M4 Receptor, CHRM4 (gene 1132) (P08173 whole entry, looked up): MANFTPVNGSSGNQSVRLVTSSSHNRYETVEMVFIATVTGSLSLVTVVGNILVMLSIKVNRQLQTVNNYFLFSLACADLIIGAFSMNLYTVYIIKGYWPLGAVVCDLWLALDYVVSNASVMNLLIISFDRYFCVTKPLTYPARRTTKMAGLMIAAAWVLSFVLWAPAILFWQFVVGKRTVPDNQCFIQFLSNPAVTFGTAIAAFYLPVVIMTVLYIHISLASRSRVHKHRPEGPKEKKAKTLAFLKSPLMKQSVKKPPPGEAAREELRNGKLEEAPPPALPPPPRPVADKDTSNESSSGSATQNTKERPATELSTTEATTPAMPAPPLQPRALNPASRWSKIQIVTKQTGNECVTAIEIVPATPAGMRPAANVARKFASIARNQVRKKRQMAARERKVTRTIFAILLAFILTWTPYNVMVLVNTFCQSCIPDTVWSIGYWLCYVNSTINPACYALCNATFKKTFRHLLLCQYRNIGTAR
# Method in brief: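 Cell-free radioligand displacement using CHO-derived human M4 receptor protein, 1 h after dosing; bound radioactivity by filtration and scintillation counting. Primary screen single 25 uM duplicate, actives followed in concentration series.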
# [9] = molecular target: Muscarinic acetylcholine receptor M5 (Homo sapiens) (UniProt P08912); test: NVS_GPCR_hM5: NovaScreen (NVS) G Protein-Coupled Receptor Assay for human Muscarinic, M5 Receptor (AID 2283275)
# Chain of Muscarinic acetylcholine receptor M5 (Homo sapiens) (P08912 whole entry, looked up): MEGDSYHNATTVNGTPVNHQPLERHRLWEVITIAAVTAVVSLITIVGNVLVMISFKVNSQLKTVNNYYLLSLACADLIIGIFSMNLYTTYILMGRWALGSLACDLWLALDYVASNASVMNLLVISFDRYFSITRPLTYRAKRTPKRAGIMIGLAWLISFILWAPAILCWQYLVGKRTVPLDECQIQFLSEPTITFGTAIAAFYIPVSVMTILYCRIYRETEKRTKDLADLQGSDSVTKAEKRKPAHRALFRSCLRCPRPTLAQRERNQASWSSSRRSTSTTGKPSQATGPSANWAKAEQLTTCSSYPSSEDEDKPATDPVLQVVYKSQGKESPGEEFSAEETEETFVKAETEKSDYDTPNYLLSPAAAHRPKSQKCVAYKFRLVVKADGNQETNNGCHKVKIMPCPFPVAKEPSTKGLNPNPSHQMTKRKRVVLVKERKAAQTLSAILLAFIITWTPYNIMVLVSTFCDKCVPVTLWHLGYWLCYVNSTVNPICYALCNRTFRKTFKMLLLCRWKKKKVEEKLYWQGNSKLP
# Method in brief: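 Radioligand displacement on CHO-derived membrane preparations, 1 h, filter-based scintillation counting. Single-concentration duplicate screen at 25 uM; hits (e.g. 30% inhibition) retested in singleton concentration-response up to 50 uM. Loss of binding fitted versus DMSO.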
# [10] = molecular target: rat Adrenergic, Alpha 1, Non-selective Receptor (Adra1), Adra1a (gene 29412) (UniProt P43140); test: NVS_GPCR_rAdra1_NonSelective: NovaScreen (NVS) G Protein-Coupled Receptor Assay for rat Adrenergic, Alpha 1, Non-selective Receptor (Adra1) (AID 2283289)
# Chain of rat Adrenergic, Alpha 1, Non-selective Receptor (Adra1), Adra1a (gene 29412) (P43140 whole entry, looked up): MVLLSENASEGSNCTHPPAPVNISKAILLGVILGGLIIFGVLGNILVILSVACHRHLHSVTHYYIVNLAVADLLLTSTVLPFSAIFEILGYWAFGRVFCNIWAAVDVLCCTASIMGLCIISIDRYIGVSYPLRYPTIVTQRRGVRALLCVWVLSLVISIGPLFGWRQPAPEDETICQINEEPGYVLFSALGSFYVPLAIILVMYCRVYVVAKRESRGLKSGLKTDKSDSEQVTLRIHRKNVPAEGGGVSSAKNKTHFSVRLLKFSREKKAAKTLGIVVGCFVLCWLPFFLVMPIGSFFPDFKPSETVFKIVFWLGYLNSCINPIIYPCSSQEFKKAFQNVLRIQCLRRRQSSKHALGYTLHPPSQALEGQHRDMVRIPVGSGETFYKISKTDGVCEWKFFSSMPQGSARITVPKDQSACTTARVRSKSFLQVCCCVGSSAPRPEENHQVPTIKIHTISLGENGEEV
# Method in brief: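 Rat forebrain membranes; radioligand displacement read by filter-based scintillation counting 1 h after dosing. Primary screen in duplicate at 25 uM; hits (e.g. ≥30% inhibition) rerun as concentration–response to 50 uM max. Fitted versus DMSO.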
# [11] = molecular target: human Opioid Receptor Delta 1 (Opiate D1), OPRD1 (gene 4985) (UniProt P41143); test: NVS_GPCR_hOpiate_D1: NovaScreen (NVS) G Protein-Coupled Receptor Assay for human Opioid Receptor Delta 1 (Opiate D1) (AID 2283280)
# Chain of human Opioid Receptor Delta 1 (Opiate D1), OPRD1 (gene 4985) (P41143 whole entry, looked up): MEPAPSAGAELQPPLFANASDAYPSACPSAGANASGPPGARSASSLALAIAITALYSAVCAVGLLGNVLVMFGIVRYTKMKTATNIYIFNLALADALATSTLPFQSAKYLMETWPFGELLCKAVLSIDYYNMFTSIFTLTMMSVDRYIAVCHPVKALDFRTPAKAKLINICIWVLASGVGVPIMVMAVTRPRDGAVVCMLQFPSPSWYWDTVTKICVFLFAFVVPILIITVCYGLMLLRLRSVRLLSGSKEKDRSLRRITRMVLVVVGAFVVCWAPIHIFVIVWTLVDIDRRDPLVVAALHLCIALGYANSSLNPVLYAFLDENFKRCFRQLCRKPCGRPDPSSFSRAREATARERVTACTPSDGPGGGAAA
# Method in brief: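 Radioligand displacement on membranes from CHO cells expressing the receptor, read by filter scintillation counting 1 h after dosing. Duplicate single-point screen at 25 uM, then concentration series for actives; loss of signal versus DMSO.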
# [12] = test system: guinea pig Atrionatriuretic Peptide Receptor A (ANPA), gene 100135578; test: NVS_GPCR_gANPA: NovaScreen (NVS) G Protein-Coupled Receptor Assay for guinea pig Atrionatriuretic Peptide Receptor A (ANPA) (AID 2283291)
# Method in brief: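 Radioligand binding to guinea pig cerebellar membranes was measured after 1 h by filter-based scintillation counting. Chemicals were tested in duplicate at 25 uM, with hits run in concentration-response to a maximum of 50 uM. Binding loss was fitted against DMSO.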
# [13] = molecular target: human Orphanin, Opioid Related Nociceptin Receptor 1 (ORL1), OPRL1 (gene 4987) (UniProt P41146); test: NVS_GPCR_hORL1: NovaScreen (NVS) G Protein-Coupled Receptor Assay for human Orphanin, Opioid Related Nociceptin Receptor 1 (ORL1) (AID 2283283)
# Chain of human Orphanin, Opioid Related Nociceptin Receptor 1 (ORL1), OPRL1 (gene 4987) (P41146 whole entry, looked up): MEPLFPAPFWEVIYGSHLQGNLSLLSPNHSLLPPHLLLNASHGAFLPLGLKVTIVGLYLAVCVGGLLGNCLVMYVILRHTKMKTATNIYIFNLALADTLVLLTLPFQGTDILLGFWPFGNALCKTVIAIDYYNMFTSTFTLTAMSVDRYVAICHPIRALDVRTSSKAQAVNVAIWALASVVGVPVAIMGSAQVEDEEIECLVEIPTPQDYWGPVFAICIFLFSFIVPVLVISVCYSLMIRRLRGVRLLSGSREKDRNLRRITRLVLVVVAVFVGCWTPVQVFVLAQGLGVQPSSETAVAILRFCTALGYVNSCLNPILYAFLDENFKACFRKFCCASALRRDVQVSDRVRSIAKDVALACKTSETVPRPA
# Method in brief: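 Filter-based radioligand displacement with receptor extracted from HEK293 cells, read 1 hour after dosing by scintillation counting. Duplicate single-point screen at 25 uM; qualifying chemicals then run in concentration-response to 50 uM, analysed relative to DMSO.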
# [14] = molecular target: rat Serotonin, 5-Hydroxytryptamine Receptor 1 (5HT1), Non-Selective Binding, Htr1a (gene 24473) (UniProt P19327); test: NVS_GPCR_r5HT1_NonSelective: NovaScreen (NVS) G Protein-Coupled Receptor Assay for rat Serotonin, 5-Hydroxytryptamine Receptor 1 (5HT1), Non-Selective Binding (AID 2283286)
# Chain of rat Serotonin, 5-Hydroxytryptamine Receptor 1 (5HT1), Non-Selective Binding, Htr1a (gene 24473) (P19327 whole entry, looked up): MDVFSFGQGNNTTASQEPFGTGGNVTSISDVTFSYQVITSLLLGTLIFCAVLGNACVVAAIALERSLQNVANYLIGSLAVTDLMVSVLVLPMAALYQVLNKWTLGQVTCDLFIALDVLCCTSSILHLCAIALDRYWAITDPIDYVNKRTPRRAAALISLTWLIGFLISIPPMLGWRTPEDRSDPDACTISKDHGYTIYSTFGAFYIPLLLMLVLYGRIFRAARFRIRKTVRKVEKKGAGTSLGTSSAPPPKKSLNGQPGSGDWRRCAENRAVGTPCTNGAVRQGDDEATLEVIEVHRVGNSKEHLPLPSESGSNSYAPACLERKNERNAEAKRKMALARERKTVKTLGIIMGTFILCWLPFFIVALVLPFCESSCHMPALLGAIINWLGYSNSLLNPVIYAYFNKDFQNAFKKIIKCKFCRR
# Method in brief: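 Rat cortical membranes, radioligand displacement, 1 h incubation, read by filter scintillation. Primary screen in duplicate at 25 uM. Hits (e.g. ≥30% inhibition) went to concentration-response up to 50 uM, fitted as loss of binding versus DMSO.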
# [15] = molecular target: human Vasopressin 1A Receptor (V1A), AVPR1A (gene 552) (UniProt P37288); test: NVS_GPCR_hV1A: NovaScreen (NVS) G Protein-Coupled Receptor Assay for human Vasopressin 1A Receptor (V1A) (AID 2283284)
# Chain of human Vasopressin 1A Receptor (V1A), AVPR1A (gene 552) (P37288 whole entry, looked up): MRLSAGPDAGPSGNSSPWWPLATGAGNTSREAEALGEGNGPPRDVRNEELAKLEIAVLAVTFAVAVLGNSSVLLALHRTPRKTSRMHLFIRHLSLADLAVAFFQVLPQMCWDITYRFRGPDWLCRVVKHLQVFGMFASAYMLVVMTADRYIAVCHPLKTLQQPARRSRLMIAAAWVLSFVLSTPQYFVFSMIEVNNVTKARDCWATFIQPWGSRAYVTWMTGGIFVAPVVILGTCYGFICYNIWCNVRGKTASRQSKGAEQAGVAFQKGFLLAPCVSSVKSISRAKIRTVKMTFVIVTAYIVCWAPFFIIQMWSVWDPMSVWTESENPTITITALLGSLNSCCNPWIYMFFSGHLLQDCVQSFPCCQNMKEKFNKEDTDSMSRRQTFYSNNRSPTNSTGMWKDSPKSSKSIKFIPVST
# Method in brief: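 Cell-free radioligand displacement on human platelet preparations, 1.5 h incubation, filter-based scintillation counting. Chemicals first tested in duplicate at 25 uM; actives then run in concentration-response up to 50 uM, loss of signal fitted against DMSO.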
compound,measurement,setting,value
CCOc1cccc(C2(N3CCN(c4ccccc4)CC3)CCC(C)CC2)c1 (stereo not drawn),outcome,[1],inactive
Clc1ccc(C(c2ccc(Cl)cc2)C(Cl)Cl)cc1,outcome,[2],inactive
Oc1ccccc1Cl,outcome,[3],inactive
N#CC(Br)Br,outcome,[4],inactive
CC(C)(C)C(O)(CCc1ccc(Cl)cc1)Cn1cncn1 (stereo not drawn),AC50,[4],13.1 µM (active)
same,outcome,[5],inactive
same,outcome,[6],inactive
same,AC50,[3],16.7 µM (active)
O=C(Oc1ccc(Br)cc1)N1CCN2CCC1CC2,AC50,[7],16.8 µM (active)
same,AC50,[8],15.3 µM (active)
same,AC50,[9],15.7 µM (active)
same,outcome,[10],inactive
O=P(OCCCl)(OCCCl)OCCCl,outcome,[11],inactive
Cc1cc(N=Nc2ccccc2C)ccc1N,outcome,[6],inactive
C=CCc1ccc2c(c1)OCO2,outcome,[10],inactive
CCNS(=O)(=O)C(F)(F)C(F)(F)C(F)(F)C(F)(F)C(F)(F)C(F)(F)C(F)(F)C(F)(F)F,outcome,[12],inactive
O=C(N[C@H](c1ccccc1)[C@@H]1CN2CCC1CC2)c1c(Cl)ccc(C(F)(F)F)c1Cl,outcome,[8],inactive
same,AC50,[4],23.9 µM (active)
same,outcome,[11],inactive
same,AC50,[13],3.38 µM (active)
same,outcome,[14],inactive
same,AC50,[10],23.6 µM (active)
CC(O)CCO (stereo not drawn),outcome,[15],inactive

# From PubChem BioAssay (EPA / NIEHS)
